Drawing on PubChem BioAssay (NCATS), this text covers activity, negative = inhibition for 37 compounds.

Inconclusive results are not listed. Values without a mark were called inactive. Calls come from the whole dose curve; as a rule, active = well fitted curve in either direction with a large enough effect (not every such curve was filed as active); inconclusive = small, poorly fitted or top-dose-only effect, or another doubt; inactive = flat fitted curve, though single readings scatter.
% is set by controls: 0 for no effect and ±100 for the full control effect.

The first experiment can be described thus: Stat Signaling Pathway (AID 446). Conditions: ME-180 SIE beta-lactamase reporter, IL-6 stimulated, 5 h; at 7.69 µM (top of the series). The procedure:
NCGC Assay Overview: The IL-6/STAT signaling pathway was assayed in ME-180 cervical carcinoma cells by a beta-lactamase reporter gene controlled by a STAT Inducible Element (SIE). This reporter is induced by IL-6 at 40 pM AC50 and inhibited by the pan JAK inhibitor, 2-(1,1-Dimethylethyl)-9-fluoro-3,6-dihydro-7H-benz[h]-imidaz[4,5-f]isoquinolin-7-one, at approximately 10 nM AC50. Plated cells were incubated overnight and on the following day, stimulated with 40 pM IL-6 for 5 hrs. The assay was screened at the AC50 of IL-6 activation to identify both inhibitors and activators of IL-6/STAT signaling.
NCGC Assay Protocol Summary: Cells were trypsinized, washed in assay medium (AM, OPTI MEM with 0.5% fetal bovine serum, 0.1 mM nonessential amino acids, 1 mM sodium pyruvate, 10mM HEPES pH 7.3, 100U/ml penicillin, and 100 ug/ml streptomycin) and suspended at 6 x 10e5/ml in AM. Approximately […] cells in 5 uL/well was dispensed into 1536 well plates and the cells were incubated overnight at 37 C. 23 nL of compound were delivered by a pin tool and 1 uL of IL-6 (40 pM final concentration in AM) was added. After centrifugation at 1000 rpm for less than a minute, plates were incubated at 37C for 5 hrs. One uL of detector mix (LiveBLAzerTM, Invitrogen) was added, the plates incubated at room temperature for 2.5 hrs, and fluorescence intensity at 460 and 530 nm emission was measured at 405 nm excitation by an Envision (Perkin Elmer) or Safire II (Tecan). Data were normalized by GeneData to the controls for AC90 stimulation (300 pM IL-6) and to AC90 inhibition (125 nM Jak inhibitor, 40 pM IL-6 in AM).
As to `CN1[C@@H]2CC[C@H]1CC(OC(=O)[C@@H](O)c1ccccc1)C2` (stereo not given in full), the activity, negative = inhibition is -3.56%.

Staying with this experiment, now noted: ME-180 SIE beta-lactamase reporter, IL-6 stimulated, 5 h; at 7.69 µM (top of the series) unless noted.
Consider `CN(C)Cc1ccccc1-c1cncnc1NCc1cccs1`, for which the activity, negative = inhibition is -5.04%.
For `COC(=O)N1CCC2(CCCN(c3ccncc3)C2)CC1`, the activity, negative = inhibition is 5.05%.
Take `O=C(c1ccncc1)N1CCC2(CCN(Cc3nccs3)CC2)CC1`: the activity, negative = inhibition is 4.96%.
For the compound `N#Cc1ccc(CN2CCCC3(CCN(C(=O)c4ccncc4)CC3)C2)cc1`, the activity, negative = inhibition is 1.22%.
Still for that read-out and setting: the result for `COc1ccc(C(=O)N2CCC3(CCCN(C(=O)Nc4cccc(C#N)c4)C3)CC2)cc1` reads 8.74%.
The same measure, in the same setting: the result for `CCNc1ncc2nc(-c3ccc(F)cc3)c(=O)n(CCC#N)c2n1` reads 16.7%; that for `CS(=O)(=O)Nc1cccc(-c2ccc3ncnc(NCc4cccnc4)c3c2)c1`, -6%.
As to `N#Cc1cccc(NC(=O)N2CC[C@@]3(CCCN(C(=O)c4csnn4)C3)C2)c1`, the activity, negative = inhibition was -5.12%.
Same read-out and setting: the result for `O=c1c(-c2ccccc2)nc2cnc(N3CCOCC3)nc2n1Cc1cccs1` reads 20.6%.
On the same count and under the same terms, the result for `c1ccc(-c2cccc(N3CCC4(CCNCC4)CC3)c2)cc1` reads -2.71%; that for `c1cncc(CNc2ncncc2-c2ccoc2)c1`, -4.52%.
Turning to `O=C(c1cccc(F)c1)N1CCC2(CCCN(c3ccccn3)C2)CC1`, the activity, negative = inhibition is -2.13%.
Still for that read-out and setting: in the case of `O=S(=O)(c1ccccc1)N1CCC[C@@]2(CCN(C(c3ccccc3)c3ccccc3)C2)C1` it was 13.8%; in that of `O=c1c(-c2cccs2)nc2cnc(Nc3ccccc3)nc2n1C[C@H]1CCCO1`, 22.1%; in that of `COc1ccc2[nH]cc(CCNc3cc(-c4ccoc4)ncn3)c2c1`, 2.87%.
For `COc1ncc2nc(-c3ccc(Cl)cc3)c(=O)n(Cc3cccs3)c2n1`, the activity, negative = inhibition was -18.3%.
Consider `COc1ccccc1CN1CC[C@@]2(CCCN(S(=O)(=O)c3ccccc3)C2)C1`, for which the activity, negative = inhibition is 8.35%.
On the same count and under the same terms, the result for `Cc1cccc(CNc2cc(-c3cccc(C#N)c3)ncn2)c1` reads -3.7%; that for `Cc1noc(C)c1C(=O)N1CCC2(CC1)CN(c1ccccn1)C2`, 3.57%; that for `CC(C)NC(=O)N1CC2(CCN(C(=O)c3cccn3C)CC2)C1`, 4.27%.
On the same count and under the same terms, in the case of `O=c1c(-c2cccc(F)c2)nc2cncnc2n1C1CC1` it was 1.43%.
Still for that read-out and setting: in the case of `CCNc1ncc2nc(CCc3ccccc3)c(=O)n(C[C@H]3CCCO3)c2n1` it was -9.11%.
Take `CS(=O)(=O)Nc1cccc(-c2ccc3ncnc(NCc4cccs4)c3c2)c1`: the activity, negative = inhibition was -2.34%.
Same read-out and setting: the result for `CCCN1C[C@H](CSC)C[C@H]2c3cccc4[nH]cc(c34)C[C@@H]21` reads 6.37% [at 17.2 µM].
On the same count and under the same terms, the result for `Cc1cnc(CNc2ncnc3ccc(-c4ccccc4C(F)(F)F)cc23)cn1` reads -29.2%; that for `N#Cc1ccc(CN2CCC3(CC2)CCN(C(=O)c2cnccn2)CC3)cc1`, -7.54%.
Same read-out and setting: in the case of `N#Cc1ccccc1-c1ccc2ncnc(NCCN3CCOCC3)c2c1` it was 0.199%; in that of `N#Cc1ccc(CN2CC3(CCN(C(=O)c4ccncc4)CC3)C2)cc1`, 6.61%; in that of `COc1ccc(C(=O)N2CCC[C@@]3(CCN(c4ccncc4)C3)C2)cc1`, -6.9%.
Turning to `COc1ccc(Oc2ncc3nc(-c4ccc(F)cc4)c(=O)n(Cc4cccs4)c3n2)cc1`, the activity, negative = inhibition was -8.36%.
Turning to `c1cncc(-c2nccc(-n3ccnc3)n2)c1`, the activity, negative = inhibition was -2.73%.
On the same count and under the same terms, in the case of `COc1ccc(Oc2ncc3nc(-c4ccc(F)cc4)c(=O)n(C4CC4)c3n2)cc1` it was 14.5%.
`COc1ccc(-n2c(=O)c(-c3ccc(F)cc3)nc3cncnc32)cc1`: the activity, negative = inhibition is 6.09%.
Consider `COC(=O)N1CCC2(CC1)CCN(c1ncccn1)CC2`, for which the activity, negative = inhibition is -4.92%.

The experiment is the same for the next values; noted with them: ME-180 SIE beta-lactamase reporter, IL-6 stimulated, 5 h; at 17.2 µM (top of the series).
For `NC(=O)c1cc[n+](CC2=C(C(=O)O)N3C(=O)[C@@H](NC(=O)[C@H](c4ccccc4)S(=O)(=O)[O-])[C@@H]3SC2)cc1`, the activity, negative = inhibition was 0.394%.
`CN1[C@@H]2CC[C@H]1CC(OC(=O)[C@@H](O)c1ccccc1)C2` (stereo not given in full): the activity, negative = inhibition is 8.85%.
Same read-out and setting: the result for `CCCN[C@@H](C)C(=O)Nc1ccccc1C` reads -2.53%.

Staying with this experiment, now noted: ME-180 (cervical carcinoma) SIE beta-lactamase reporter, IL-6 stimulated, 5 h; at 38 µM (top of the series).
With `NC(=O)c1cc[n+](CC2=C(C(=O)O)N3C(=O)[C@@H](NC(=O)[C@H](c4ccccc4)S(=O)(=O)[O-])[C@@H]3SC2)cc1`, the activity, negative = inhibition was 0.148%.
On the same count and under the same terms, the result for `CCCN[C@@H](C)C(=O)Nc1ccccc1C` reads -11.1%.
